A selection: hits, their analogues and other compounds. The true share with any hit is near 2.5%.
Cruzain inh noDet: cruzain (T. cruzi) inhibition without detergent. P25779. purified cruzain, Z-FR-AMC fluorescence, no detergent. Potency, µM, for the others: max response, negative = inhibition, usual class: inhibitors. 200,000 compounds, 2.3% hits;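 note: plate controls were enzyme without inhibitor for no effect and buffer without enzyme for full effect; nearly all actives have a fitted effect of over 40% in size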
Target sequence (P25779 123-467 limits assumed): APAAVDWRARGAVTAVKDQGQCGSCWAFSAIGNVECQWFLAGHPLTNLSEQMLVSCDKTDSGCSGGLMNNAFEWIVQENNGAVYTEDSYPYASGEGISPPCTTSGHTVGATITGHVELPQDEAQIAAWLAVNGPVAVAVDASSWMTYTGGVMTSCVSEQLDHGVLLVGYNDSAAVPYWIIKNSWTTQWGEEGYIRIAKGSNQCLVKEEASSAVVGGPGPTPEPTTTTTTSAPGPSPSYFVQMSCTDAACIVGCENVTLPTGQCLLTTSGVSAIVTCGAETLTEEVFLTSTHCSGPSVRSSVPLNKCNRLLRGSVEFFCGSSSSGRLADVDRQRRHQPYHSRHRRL
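Purified cruzain at 1.5 nM, pre-incubated 15 min with compound at room temperature in 100 mM sodium acetate pH 5.5, 5 mM DTT, 0.00005% Triton X-100. Reaction started with 2 uM Z-FR-AMC; AMC fluorescence increase over 60 s gives rate.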
Cruzain Triton: blocks cruzain activity in presence of Triton detergent; P25779; purified cruzain, Z-FR-AMC fluorescence, 0.01% Triton; AID 1478; Potency, µM, inactives show max response, negative = inhibition, most hits filed as inhibitors; 200,000 compounds, 0.43% hits;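 note: plate controls were neutral wells for no effect and buffer without enzyme for full effect; nearly all actives have a fitted effect of over 40% in size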
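Cysteine protease activity tested under reducing, mildly acidic conditions (100 mM sodium acetate pH 5.5, 5 mM DTT) plus 0.01% Triton X-100. Cruzain 1.5 nM; substrate Z-FR-AMC 2 uM; 15 min compound preincubation at room temperature.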
* = called active by the depositor. Calls come from the whole dose curve; as a rule, active = well fitted curve in the direction sought with a large enough effect; inconclusive = small, poorly fitted or top-dose-only effect, or another doubt; inactive = no such curve, though single readings can be large; an effect the other way counts as inactive or inconclusive. Potency is the fitted concentration of half-maximal effect.

How did O=C(/C=C/c1cccc([N+](=O)[O-])c1)Nc1ccc(NC(=O)c2cccs2)cc1 do in these assays?
Cruzain inh noDet: 20µM*; Cruzain Triton: -8.2%

How did COc1ccc(N(C)C(=O)c2cn(C3CCCCC3)c(=O)c3c2c2ccccc2n3C)cc1 do in these assays?
Cruzain inh noDet: 12.4%; Cruzain Triton: -9.4%

Results for COc1cccc(C(=O)Nc2nc(-c3ccc(S(=O)(=O)N4CCOCC4)cc3)cs2)c1 ?
Cruzain inh noDet: inconclusive; Cruzain Triton: 0.4%

Results for CN(C)CCC[C@@H]1c2ccccc2Oc2ccc(C(F)(F)F)cc21 ?
Cruzain inh noDet: -3.1%; Cruzain Triton: 0.4%

How did COc1cc(NC(=O)COC(=O)c2ccccc2F)cc(OC)c1 do in these assays?
Cruzain inh noDet: 4.3%; Cruzain Triton: -2.4%

What do the screens show for `Cc1cc(NC(=O)CSc2nc3ccccc3c(=O)n2-c2ccccc2)no1`?
Cruzain inh noDet: -10.6%; Cruzain Triton: 11.3%

Results for O=C(CSc1ccc(C(F)(F)F)cc1[N+](=O)[O-])Nc1ccc2ccccc2c1 ?
Cruzain inh noDet: 12.6µM*; Cruzain Triton: -3.7%

What do the screens show for `COc1cc(-c2cc3n(C)c(C)c(CCC(=O)NC4CCCCC4)c(=O)n3n2)cc(OC)c1OC`?
Cruzain inh noDet: -9.9%; Cruzain Triton: -1.2%

How did C[C@@H](NC(=O)CN(c1ccccc1)S(=O)(=O)N(C)C)c1ccccc1 do in these assays?
Cruzain inh noDet: 15.3%; Cruzain Triton: -0.3%

How did O=C(NC1CCCCC1)N1CCC(c2nc3ccccc3[nH]2)CC1 do in these assays?
Cruzain inh noDet: -0.4%; Cruzain Triton: 0.2%

How did C=CCOC(=O)C1=C(C)NC(SCC(=O)Nc2ccc(C)c(Cl)c2)=C(C#N)C1c1ccco1 (centres undefined) do in these assays?
Cruzain inh noDet: 10µM*; Cruzain Triton: -6.7%

What do the screens show for `CS(=O)(=O)c1ccc2nc(NC(=O)c3cccc(NS(=O)(=O)c4ccc(F)c(F)c4)c3)sc2c1`?
Cruzain inh noDet: -28.6%; Cruzain Triton: -6.9%

What do the screens show for `Cc1ccc(SCc2cc(=O)[nH]c(/N=C(\N)Nc3cccc4ccccc34)n2)cc1`?
Cruzain inh noDet: 31.6µM*; Cruzain Triton: -0.5%

Results for CCc1cc2c(cc3c(=O)n(CC(=O)NC(C)C)nc(CC)n32)s1 ?
Cruzain inh noDet: -8.6%; Cruzain Triton: -2.0%

How did CSc1nncc(/C(C)=N\Nc2cccc(C)c2)n1 do in these assays?
Cruzain inh noDet: 12.6µM*; Cruzain Triton: 2.3%

Results for O=c1cc(CN2CCN(Cc3ccccc3)CC2)c2cc(Cl)ccc2o1 ?
Cruzain inh noDet: -7.8%; Cruzain Triton: -3.7%

How did O=C(O)C1=C/C(=C(/c2ccccc2)c2cc(C(=O)O)c(O)c3ccccc23)c2ccccc2C1=O do in these assays?
Cruzain inh noDet: inconclusive; Cruzain Triton: -0.9%

How did COc1ccc(-c2nc(C(=O)Nc3cccc(C(C)=O)c3)nn2-c2ccc(Cl)cc2)cc1 do in these assays?
Cruzain inh noDet: -19.9%; Cruzain Triton: -3.5%

What do the screens show for `O=c1c(-c2cccs2)nc2cncnc2n1-c1ccccc1`?
Cruzain inh noDet: -27.5%; Cruzain Triton: -10.1%

Results for O=c1[nH]c(N/N=C/c2ccccc2Br)nnc1-c1ccccc1 ?
Cruzain inh noDet: 12.6µM*; Cruzain Triton: -10.7%

What do the screens show for `CCOC(=O)CSc1nc2cc(OCC)ccc2cc1C#N`?
Cruzain inh noDet: -16.2%; Cruzain Triton: -9.0%

Results for O=C(/C=C/c1cccnc1)c1ccc(NC(=O)c2cccc(Br)c2)cc1 ?
Cruzain inh noDet: 25.1µM*; Cruzain Triton: -10.7%

Results for Cc1ccc(N2CCN(S(=O)(=O)c3nnc(NC(=O)c4cccc(F)c4)s3)CC2)cc1 ?
Cruzain inh noDet: -4.2%; Cruzain Triton: -0.1%

Results for CCC(=O)/C=C/C1C(C)=CCCC1(C)C (centres undefined) ?
Cruzain inh noDet: -1.5%; Cruzain Triton: 1.0%

What do the screens show for `O=C(CSc1nc2c(sc3ccccc32)c(=O)n1CCc1ccccc1)NCc1ccco1`?
Cruzain inh noDet: 5.01µM*; Cruzain Triton: -0.3%

How did O=C(Oc1ccc2c(-c3ccccc3)cc(=O)oc2c1)c1cccs1 do in these assays?
Cruzain inh noDet: 6.31µM*; Cruzain Triton: -5.5%

What do the screens show for `NC(=O)CS(=O)C[C@H](N)C(=O)O` (some centres undefined)?
Cruzain inh noDet: -5.4%; Cruzain Triton: 9.8%

What do the screens show for `COc1ccc(CNc2ncncc2-c2ccccc2C(F)(F)F)c(OC)c1`?
Cruzain inh noDet: 0.9%; Cruzain Triton: 2.7%

What do the screens show for `COc1cccc(NC(=O)/C(C#N)=C/c2c(C)n(Cc3ccc(Cl)cc3)c3ccccc23)c1`?
Cruzain inh noDet: 6.31µM*; Cruzain Triton: -1.6%

Results for Cc1ccc(C(=O)COC(=O)c2cc(-c3cccs3)nc3ccccc23)cc1 ?
Cruzain inh noDet: inconclusive; Cruzain Triton: -7.9%

What do the screens show for `O=C(CSc1ncc2c(n1)-c1ccccc1N(Cc1ccc(F)cc1)S2(=O)=O)c1ccc(Br)cc1`?
Cruzain inh noDet: inconclusive; Cruzain Triton: -2.8%

How did O=C1Oc2ccccc2C(=O)/C1=C\N1C(=O)N/C(=C\c2ccccc2O)C1=O do in these assays?
Cruzain inh noDet: -7.4%; Cruzain Triton: -3.7%

What do the screens show for `O=C(c1ccc2c(c1)OCO2)c1cn(Cc2ccc(Cl)cc2)c2ccc(F)cc2c1=O`?
Cruzain inh noDet: 25.1µM*; Cruzain Triton: -2.7%

What do the screens show for `COc1ccc(-c2n[nH]c(=S)n2/N=C/C=C\c2ccccc2OC)cc1`?
Cruzain inh noDet: -27.1%; Cruzain Triton: -4.5%

Results for COc1ccc(-n2cc(-c3ccccc3)c3c(N4CCCC(C)C4)ncnc32)cc1 (centres undefined) ?
Cruzain inh noDet: -6.0%; Cruzain Triton: 0.3%

Results for O=C(Cn1c2c(sc1=O)C1c3ccccc3OCC1CS2)Nc1ccc(Cl)c(Cl)c1 (centres undefined) ?
Cruzain inh noDet: 6.31µM*; Cruzain Triton: -1.6%

How did COc1cc2nc(NCCc3ccccc3)n3nc(-c4cccnc4)nc3c2cc1OC do in these assays?
Cruzain inh noDet: -8.4%; Cruzain Triton: 1.2%

Results for O=C1N/C(=N\N=C\c2cccs2)SC1Cc1ccc(Cl)cc1 (centres undefined) ?
Cruzain inh noDet: 2.51µM*; Cruzain Triton: -5.7%

Results for CC/C(=C(\c1ccccc1)c1ccc(OCCN(C)C)cc1)c1ccc(O)cc1 ?
Cruzain inh noDet: -4.1%; Cruzain Triton: 1.0%

How did COCC(=O)NCCc1nc2ccccc2[nH]1 do in these assays?
Cruzain inh noDet: inconclusive; Cruzain Triton: -10.7%

What do the screens show for `Cc1cccc(OC(=O)CSc2nnc(-c3ccc4c(c3)OCO4)o2)c1C`?
Cruzain inh noDet: -0.4%; Cruzain Triton: -4.0%

Results for Cc1ccc(CCC(=O)Nc2ncc(Cc3cccc(Cl)c3Cl)s2)o1 ?
Cruzain inh noDet: 12.6µM*; Cruzain Triton: 0.7%

What do the screens show for `COc1ccc(-c2nc(NC(=O)c3n[nH]c(=O)c4ccccc34)sc2C)cc1`?
Cruzain inh noDet: -22.2%; Cruzain Triton: -0.8%

What do the screens show for `COC(=O)c1ccc(COC(=O)c2ccc(CS(=O)(=O)c3ccc(C)cc3)cc2)cc1`?
Cruzain inh noDet: 25.1µM*; Cruzain Triton: -1.8%

Results for CC(CCC#N)[N+](=O)[O-] (centres undefined) ?
Cruzain inh noDet: 4.8%; Cruzain Triton: -0.7%

Results for O=c1c(Cl)c(N2CCN(c3ccc(F)cc3)CC2)cnn1-c1nc2ccccc2s1 ?
Cruzain inh noDet: inconclusive; Cruzain Triton: 2.9%

Compound activity: PubChem, National Center for Advancing Translational Sciences (NCATS)
